# Sampled rows, rich in hits. Any-hit rate of the full collection: about 7.5%.
# ELG1 genotox: induces genotoxicity in HEK293T cells with luciferase-tagged ELG1; HEK293T ELG1-luciferase reporter, luminescence, 16 h; Potency, µM (highest dose often 46 µM), most hits filed as activators; actives 1.3% (n = 330,000); AID 504466; further: nearly all actives have a fitted effect of over 60% in size
#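 HEK293T cells expressing luciferase-tagged ELG1 were treated with compound or DMSO for 16 hr at 37°C. Luciferase activity was then read after 30 min with ONE-Glo at room temperature; rising signal flags genetic stress.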
# FLuc modulator: inhibits or activates purified firefly luciferase, miR-21 counter-screen; P08659; actives 6.9% (n = 360,000); AID 588342; purified FLuc, Km substrates, luminescence inhibition; Potency, µM (series often up to 57.5 µM), usual class: inhibitors; further: nearly all actives have a fitted effect of over 55% in size
# Target sequence (P08659 whole entry, looked up): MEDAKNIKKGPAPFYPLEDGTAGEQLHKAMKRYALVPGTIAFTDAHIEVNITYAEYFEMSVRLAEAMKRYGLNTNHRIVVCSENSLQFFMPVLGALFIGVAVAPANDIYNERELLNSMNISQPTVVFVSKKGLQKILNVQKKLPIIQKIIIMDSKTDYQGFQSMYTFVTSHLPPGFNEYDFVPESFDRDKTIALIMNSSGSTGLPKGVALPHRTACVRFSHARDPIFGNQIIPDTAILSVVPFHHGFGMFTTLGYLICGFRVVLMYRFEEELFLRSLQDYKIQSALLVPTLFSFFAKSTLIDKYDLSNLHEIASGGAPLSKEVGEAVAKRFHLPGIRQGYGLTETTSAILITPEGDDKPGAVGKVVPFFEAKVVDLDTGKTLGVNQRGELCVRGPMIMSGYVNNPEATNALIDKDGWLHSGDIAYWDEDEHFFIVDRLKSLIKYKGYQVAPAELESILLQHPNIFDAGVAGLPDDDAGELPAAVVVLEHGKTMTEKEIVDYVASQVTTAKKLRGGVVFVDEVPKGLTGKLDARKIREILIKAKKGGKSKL
#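 Purified P. pyralis luciferase (10nM final) with 10uM D-luciferin and 10uM ATP (Km levels) in 50mM Tris acetate pH 7.5, 10mM Mg acetate, 0.01% Tween-20, 0.05% BSA; qHTS 6-point titration, ~60 µM downward; luminescence read.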
# KinaseGlo FLuc: counter-screen: inhibitors of Kinase-Glo firefly luciferase; Kinase-Glo luciferase, ATP luminescence, 8 min; Potency, µM (titrated, usually from 38.3 µM), usual class: inhibitors; actives 0.28% (n = 200,000); AID 1379; further: nearly all actives have a fitted effect of over 60% in size
#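 Recombinant Kinase-Glo luciferase, 10 uM ATP (linear range), luciferin; imidazole pH 7.2 / KCl / MgCl2 / Tween / BSA buffer; 8 min RT; luminescence.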
# SMN2 splice enh: increases expression of the SMN2 splice variant | HEK293 SMN2-luciferase splicing reporter, luminescence, 30-36 h | Potency, µM (series often up to 46.1 µM), actives largely listed as activators | AID 1458 | actives 2.8% (n = 210,000); further: nearly all actives have a fitted effect of over 55% in size
#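 HEK293 cells carry an SMN2 minigene-luciferase reporter in which exon 7 inclusion puts luciferase in frame. Cells were seeded at 2000 cells/well, attached for 10-12 hours, then exposed to compounds for 30-36 hours at 37C before ONE-Glo luminescence.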
# Rab9 promoter act: activates the Rab9 promoter; Huh7 Rab9 promoter-luciferase reporter, luminescence, 24 h; Potency, µM (doses to about 9.22 µM), hits mostly activators; actives 2.8% (n = 320,000); further: nearly all actives have a fitted effect of over 60% in size
#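 Cells were plated at 1500 per well in reduced-serum medium with 10% FBS and left 2 h. Compound in DMSO was then added for 24 h at 37 °C. Reporter signal was read by luminescence after 10 min with luciferase detection reagent.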
# NPC1 prom act: NPC1 promoter activation | Huh7 NPC1 promoter luciferase reporter, 24 h | Potency, µM (doses to about 9.22 µM), actives largely listed as activators | actives 2.4% (n = 320,000) | AID 485313; further: nearly all actives have a fitted effect of over 60% in size
#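 Stable NPC1-promoter luciferase Huh7 line; cpd (DMSO) 24 h, 37 °C, 5% CO2; Amplite luciferase reagent 10 min RT; luminescence readout. qHTS format.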
# A number is an active result; n = inactive; u = inconclusive; x = not tested or not shown; [ ] = another dose, or the depositor's remark. The call rests on the fitted dose curve; in most records, active means well fitted curve in the direction sought with a large enough effect; inconclusive means small, poorly fitted or top-dose-only effect, or another doubt; inactive means no such curve, though single readings can be large; an effect the other way counts as inactive or inconclusive.
SMILES,ELG1 genotox,FLuc modulator,KinaseGlo FLuc,SMN2 splice enh,Rab9 promoter act,NPC1 prom act
Cc1cccc(NC(=O)Nc2ccc(S(=O)(=O)Nc3onc(C)c3C)cc2)c1,n,17µM,x,x,u,n
O=C(N/N=C/c1ccc(Br)cc1)c1ccc(F)cc1,u,6µM,n,13µM,n,u
CCCc1nnc(NC(=O)C2CCN(C(=O)c3ccco3)CC2)s1,n,n,x,x,n,n
COCCn1c(C)cc(C2=NNC(=NC(C)(C)C)SC2)c1C,u,u,n,n,u,u
CC(=O)CCSc1nnc(-c2cccc(S(=O)(=O)N3CCOCC3)c2)o1,n,n,x,x,n,n
O=[N+]([O-])c1ccc2nc(-c3ccccc3)cc(-c3ccccc3)c2c1,n,n,n,n,n,n
CN(C)S(=O)(=O)c1cccc(-c2nnc(-c3ccccc3)o2)c1,u,23.9µM,n,n,u,u
Cc1ccc2[nH]c3c(NCc4ccccc4)ncnc3c2c1,n,23.9µM,x,x,n,n
COc1ccc(Cn2c(CCC(=O)NCc3cccc(Cl)c3)nc3cccnc32)cc1,x,n,x,n,x,x
Cc1nnc(NC(=O)CSc2nc3ccccc3o2)s1,n,n,n,n,n,n
Cn1c(SCc2nc3ccccc3c(=O)[nH]2)nc2ccccc21,n,n,n,n,n,n
CC(=O)Nc1ccc2nc(NC(=O)c3ccc([N+](=O)[O-])o3)sc2c1,n,21µM,x,x,n,n
Cc1ccc(NC(=O)Nc2cnccn2)cc1,u,16.9µM,x,x,u,u
CCOc1ccc(NC(=O)c2ccc3c(SCC(=O)O)c4c(nc3c2)CCCC4)cc1,n,16.9µM,n,n,n,n
COc1cc(NC(=O)CSc2ncc(S(=O)(=O)c3ccc(Br)cc3)c(=O)[nH]2)cc(OC)c1,x,u,x,n,x,x
O=C(NN=C1c2ccccc2-c2ccccc21)c1ccccn1,n,5.4µM,n,n,n,n
Cc1c(CC(=O)NCCCC(=O)O)c(=O)oc2cc3occ(-c4ccccc4)c3cc12,n,19µM,x,x,n,n
O=C(O)CCc1ccc(-c2ccccc2)[nH]1,x,x,n[7.66 µM],n[9.22 µM],x,x
CC1CCCC2(C1)NC(=S)N(c1ccccc1)N2 (stereo not drawn),n,n,n,n,n,n
C=C(Br)CN(C)CC(=C)Br,x,x,n[7.66 µM],n[9.22 µM],x,x
CC(C)CS(=O)(=O)C1=NSC2=NC(=O)/C(=C\c3ccc(OC(=O)c4ccco4)cc3)C(=N)N21,n,u,x,x,n,n
CCCC(=O)N/C(N)=N/c1nc2ccccc2o1,u,6.75µM,x,x,0.708µM,0.891µM
COc1ccccc1NC(=O)CSc1ccc(-c2ccccn2)nn1,u,n,x,x,n,n
CCOc1ccc(C(=O)NCC(=O)OCc2ccc(F)cc2Cl)cc1,n,u,n,n,n,n
CCCNC(=O)C(Cc1ccc(Cl)cc1)NC(=O)c1ccc(-c2ccccc2)cc1 (stereo not drawn),u,n,x,x,n,n
SMILES,ELG1 genotox,FLuc modulator,KinaseGlo FLuc,SMN2 splice enh,Rab9 promoter act,NPC1 prom act
C=CCn1c(CSCc2ccc(Cl)cc2Cl)nnc1SCC(=O)Nc1ccc(C(=O)O)cc1,n,u,x,x,n,n
O=C(CCCOc1ccc(Cl)cc1Cl)Nc1ccccc1C(=O)O,n,8.49µM,x,x,3.55µM,2.51µM
COc1ccc(/C=N/NC(=O)c2cc3c(OC)ccc(OC)c3[nH]2)cc1O,n,10.7µM,x,x,n,n
NC(=O)c1ccsc1NC(=O)C1CCCN1S(=O)(=O)c1ccc(Cl)cc1 (stereo not drawn),n,n,n,n,n,n
CCCCCc1ccc(-c2ccc(C(=O)Oc3ccc(C(=O)OC)cc3)cc2)nc1,x,12µM,x,n,x,x
O=C(O)c1cc(N=Nc2c(O)ccc3ccccc23)cc(C(=O)O)c1,n,u,n,n,n,n
CC1(C)CO[C@H](CC(=O)O)CN1,x,x,n,x,x,x
N#Cc1ccccc1COC(=O)c1ccc2c(c1)OCO2,n,u,x,x,u,u
CCOc1nc(C)ccc1-c1noc(-c2ccccc2OC)n1,n,24µM,n,n,n,n
N#C/C(=C(/O)COc1ccc(Cl)cc1)c1nc2ccccc2s1,n,24µM,n,n,n,n
